High-throughput results deposited in PubChem BioAssay by National Center for Advancing Translational Sciences (NCATS).
D1 potentiator: Potentiators of Human D1 Dopamine Receptor: qHTS; potentiation, % at 10 µM; HEK293 TREx D1 cells, calcium flux, dopamine EC20 potentiation; hit rate 0.036% among 360,000; D(1A) dopamine receptor (Homo sapiens), P21728; in the data active = potentiation above about 30%
ERG-DNA inh: qHTS for Small Molecule Inhibitors of the ERG Ets/DNA interaction; hit rate 0.028% among 370,000; Potency, µM (series often up to 76.9 µM), actives largely listed as inhibitors; AID 624246, 2012; fluorescence polarization, His-ERG Ets domain / labelled DNA; Transcriptional regulator ERG (Homo sapiens), P11308; active = well fitted inhibition curve with a large enough effect in the polarisation, with a control signal flat; inconclusive = small, poorly fitted or top-dose-only effect, or effect the other way, or a change in a side signal; inactive = no such curve, though single readings can be large or run the other way; the % refers to the polarisation;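 also: polarization taken with two DNA probes labelled with fluorescein and Texas red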
Target sequence (P11308 whole entry, looked up, the tested form may be a part): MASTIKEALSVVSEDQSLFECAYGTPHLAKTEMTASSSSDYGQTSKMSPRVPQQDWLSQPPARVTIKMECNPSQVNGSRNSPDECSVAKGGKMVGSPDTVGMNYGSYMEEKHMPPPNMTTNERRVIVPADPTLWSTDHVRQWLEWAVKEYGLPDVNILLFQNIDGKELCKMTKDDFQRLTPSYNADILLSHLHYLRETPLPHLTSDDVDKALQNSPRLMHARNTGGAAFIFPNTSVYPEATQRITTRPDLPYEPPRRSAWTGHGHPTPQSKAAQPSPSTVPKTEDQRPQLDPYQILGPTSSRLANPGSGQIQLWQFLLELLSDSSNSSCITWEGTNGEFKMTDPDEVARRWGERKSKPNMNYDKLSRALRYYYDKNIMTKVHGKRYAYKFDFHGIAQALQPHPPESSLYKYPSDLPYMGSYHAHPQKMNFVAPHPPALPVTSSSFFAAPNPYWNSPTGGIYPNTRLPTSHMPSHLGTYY
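His-tagged ERG Ets domain (1 uM in the protein solution; 300mM KCl, 50mM Tris-HCl, 1mM EDTA, 1mM DTT, pH 7.5) received compound, then a probe mix of 5 nM fluorescein-DNA and 100nM Texas-615-DNA. Fluorescence polarization was read for both dyes.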
D1 antag: Antagonist of Human D 1 Dopamine Receptor: qHTS | D(1A) dopamine receptor (Homo sapiens), P21728 | HEK293 TREx D1 cells, calcium flux, dopamine EC80; active compounds read low | activity change, negative = inhibition, % at 10 µM | hit rate 3.2% among 360,000; in the data active = activity change below about -30%
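Allosteric or orthosteric antagonism assessed as attenuation of the calcium response to EC80 dopamine, added 180 s after compound, in induced HEK293 Trex D1 cells loaded with no-wash calcium dye.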
D1 agonist: Allosteric Agonists of the Human D1 Dopamine Receptor: qHTS; hit rate 1% among 360,000; HEK293 T-REx D1 cells, calcium flux, agonist mode; activation, % at 2 µM; in the data active = activation above about 30%
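Agonism was scored from calcium flux recorded over 180 s (1 read/s) after pintool compound addition, following a 10-cycle baseline. Cells were inducible force-coupled HEK293 TREx D1, plated overnight at 30 C and loaded with no-wash calcium dye.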
D3 ag: qHTS of D3 Dopamine Receptor Agonist: qHTS | D(3) dopamine receptor (Homo sapiens), P35462 | D3R DiscoveRx beta-arrestin cells, luminescence, 90 min | max activation, % | hit rate 0.58% among 410,000; in the data active = max activation above about 30%
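Cells at 1500/well, incubated overnight, then treated with pinned compounds (dopamine as control) for 90 min at 37 degrees C. DiscoveRx reagent added for 30 - 60 minutes at room temperature; luminescence read.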
DRD3 antagonist: qHTS of D3 Dopamine Receptor Antagonist: qHTS | D3R cells, DiscoveRx beta-arrestin luminescence, antagonist mode; active compounds read low | D(3) dopamine receptor (Homo sapiens), P35462 | hit rate 2.5% among 360,000 | AID 652054, 2013 | max response, negative = inhibition, %; in the data active = max response below about -50%; inconclusive = no clear call, values can overlap the other calls
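Cells expressing the human receptor were seeded at 1500 cells/well, incubated overnight at 37 degrees C in 5% CO2, then exposed to library compounds with dopamine controls for 90 minutes at 37 degrees C before luminescent detection.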
Each line names hits and unclear results; the compound was inactive in the other large screens; ! = repeats disagree. Only some compounds are listed: those with a hit (about 6.1% of all), similar ones and a draw of the others.

O=c1[nH]c(=O)n(-c2cccc(Cl)c2)c(O)c1C=NCCCN1CCOCC1	none
OC(c1ccccc1)(c1ccc(Cl)cc1)C1CN2CCC1CC2 (stereo unspecified)	none
CN/C=C(/Cl)P(=O)(OC(C)C)OC(C)C	none (no result: D1 potentiator, D1 antag, D1 agonist)
O=[N+]([O-])c1ccc(CN2CC=C(c3ccccc3)CC2)cc1	DRD3 antagonist -54.8
OC(c1ccccc1)(c1ccccc1)C1CN2CCC1CC2 (stereo unspecified)	DRD3 antagonist -70.0
CN1CCN(c2ccc([N+](=O)[O-])cc2Cl)CC1	none
CN(C)c1ccc(CN2CC=C(c3ccc(F)cc3)CC2)cc1	DRD3 antagonist -87.7
CCCCn1nnnc1C(C1CC1)N1CCC(n2c(=O)[nH]c3ccccc32)CC1 (stereo unspecified)	none (no result: D1 potentiator, ERG-DNA inh, D1 antag, D1 agonist)
CC[C@H]1CN(C)C[C@@]2(C(=O)OC)Cc3c([nH]c4ccccc34)C(=O)C[C@@H]12	none (no result: D1 potentiator, D1 antag, D1 agonist)
N#CC(C#N)=NNc1ccc([N+](=O)[O-])cc1	DRD3 antagonist inconclusive
COC(=O)C1=C(c2cc3ccccc3s2)C[C@@H]2CC[C@H]1N2C(=O)N1CCOCC1	none (no result: D1 potentiator, D1 antag, D1 agonist)
CN1CCN(c2cc([N+](=O)[O-])ccc2Cl)CC1	D1 antag -51, DRD3 antagonist -99
CCOc1cccc(CNCCc2c(C)[nH]c3ccc(OC(F)(F)F)cc23)c1O	D1 agonist 117
O=[N+]([O-])c1ccc(NC2CCN(Cc3ccccc3)CC2)c2ccncc12	DRD3 antagonist -73.7
COc1ccccc1CN1CCCCC1c1cccnc1 (stereo unspecified)	D3 ag 32.9
COc1ccc2[nH]cc(CCNCc3cccnc3)c2c1	none
CC[C@H]1CN(C)CCc2c([nH]c3ccccc23)C(=O)C[C@@H]1/C(=C\OC)C(=O)OC	DRD3 antagonist -51 (no result: D1 potentiator, D1 antag, D1 agonist)
CN1C(=O)C(=Cc2ccc(OCC(=O)Nc3ccccc3)cc2)C(=O)N(C)C1=O	D1 antag -33.7
Cc1[nH]c2ccc(OC(F)(F)F)cc2c1CCNCc1cccc([N+](=O)[O-])c1	DRD3 antagonist -64
C[C@]12CCC3[C@@H](CC[C@H]4C[C@@H](O)CC[C@]34C)C1CCC2=O (stereo partly specified)	D1 antag -34.6
C[C@@H]1[C@@H]2Cc3ccc(O)cc3[C@@]1(C)CCN2CC1CC1	none (no result: D1 potentiator, ERG-DNA inh, D1 antag, D1 agonist, DRD3 antagonist)
COc1ccc2nc(-c3ccc(CN4CCC(n5c(=O)[nH]c6ccccc65)CC4)cc3)c(-c3ccccc3)nc2c1	DRD3 antagonist -53 (no result: D1 potentiator, ERG-DNA inh, D1 antag, D1 agonist)
CN1CCN(CC(=O)Nc2ccc(Cl)cc2C(=O)c2ccccc2)CC1	none
Nc1ccc2cc(Br)ccc2c1	D1 antag -31.1
CCCCn1c(O)c(C(CC)=NCc2cc(OC)cc(OC)c2)c(=O)[nH]c1=O	none
CN1CC(C(=O)c2cccs2)C(c2ccc(Cl)cc2)C1 (stereo unspecified)	DRD3 antagonist -74.6
COc1ccc(C=C2C(=O)N(C)C(=O)N(C)C2=O)cc1COc1ccc(NC(C)=O)cc1	none
O=c1[nH]c2ccccc2n1C1CCN(Cc2ccc(-c3nc4ccc(F)cc4nc3-c3ccccc3)cc2)CC1	DRD3 antagonist -96 (no result: D1 potentiator, ERG-DNA inh, D1 antag, D1 agonist)
O=c1[nH]c2ccccc2n1CCCN1CCC(n2c(=O)[nH]c3cc(Cl)ccc32)CC1	DRD3 antagonist -103 (no result: D1 potentiator, D1 antag, D1 agonist)
CC(C)(C)c1ccc(O)c(CN2CCN(c3ccccc3)CC2)c1	DRD3 antagonist -71.0
Fc1ccc(Cn2nnnc2C(c2ccc(Cl)cc2)N2CC=C(c3ccc(F)cc3)CC2)cc1 (stereo unspecified)	none
O=CC(Cl)P(=O)(N1CCOCC1)N1CCOCC1 (stereo unspecified)	D1 antag -36
O=C(CN1CC=C(c2ccccc2)CC1)NC(=O)NCc1ccccc1	none
Cc1cccc(Cn2cccc(C(=O)Nc3nc4ccccc4s3)c2=O)c1	none (no result: D1 antag, DRD3 antagonist)
Cc1[nH]c2ccc(OC(F)(F)F)cc2c1CCNCc1ccc(Cl)cc1	D1 agonist 41
COc1cc(C)c(CN2CC=C(c3ccc(F)cc3)CC2)cc1C	DRD3 antagonist -75.9
